Rows were chosen to be rich in hits. Some 4.8% of all compounds tested hit in one or more screens of this group.
CSC inhib = cancer stem cell viability inhibitors, primary screen, luminescence; inhibition, % at 7.5 µM; cancer stem cell-like cells viability; 300,000 compounds, 1.1% hits; in the data active = inhibition above about 75%; inconclusive = no clear call, values can overlap the other calls; tested in HMLE shEcad cells
MPTP block = mitochondrial permeability transition pore inhibitors, primary screen, biochemical, isolated mouse mitochondria, absorbance. inhibition, % at 10 µM. Ca2+ swelling absorbance, 30 min. 360,000 compounds, 1.4% hits. AID 602449, 2012;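 active = inhibition of 50% or more, scaled per plate between neutral and stimulator controls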;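 also: 0% = DMSO wells given calcium and 100% = 1 mM EGTA wells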
Calb FLC = C. albicans growth inhibition with fluconazole, primary screen, CaCi-2 strain, Alamar Blue fluorescence. C. albicans CaCi-2 (fluconazole-resistant clinical isolate) + fluconazole, 48 h. growth inhibition, % (test concentration not listed). 300,000 compounds, 0.57% hits;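 active = growth inhibition above about 58% in most replicates, limit read from the data, passing the limit was not always enough; inconclusive = exactly half the replicates above a set limit; inactive = most replicates below a set limit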;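 also: all wells also contain fluconazole at 8 µg/ml as a sub-toxic cotreatment; 0% = median of DMSO wells and 100% = median of geldanamycin control wells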
Beta cell apopt = inhibitors of cytokine-induced beta cell apoptosis, primary screen, luminescence; INS-1E cytokine-induced death, ATP luminescence, 48 h; percent of positive-control rescue, neutral wells zero; protection from apoptosis, % (concentration not given with the values); 300,000 compounds, 0.8% hits;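 active = Every replicate reaches about 75%, or at least half do and their mean reaches it too, limit read from the data; inconclusive = At least half of replicates reach the limit but their mean does not; inactive = Under half of replicates reach the limit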;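 also: 0% = cytokine-treated negative control wells and 100% = positive control rescue; higher means more ATP so stronger rescue from cytokine killing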
Mdm2-MdmX inh = inhibitors of human Mdm2-MdmX association, primary screen, cell-based, luminescence, split luciferase, SaOS-2, uHTS; SaOS-2 split-luciferase Mdm2/MdmX complementation; inhibition, % at 8 µM; 330,000 compounds, 3% hits;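 active = inhibition of at least 50% at 8 µM in the primary screen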
Target sequence (O15151 whole entry, looked up): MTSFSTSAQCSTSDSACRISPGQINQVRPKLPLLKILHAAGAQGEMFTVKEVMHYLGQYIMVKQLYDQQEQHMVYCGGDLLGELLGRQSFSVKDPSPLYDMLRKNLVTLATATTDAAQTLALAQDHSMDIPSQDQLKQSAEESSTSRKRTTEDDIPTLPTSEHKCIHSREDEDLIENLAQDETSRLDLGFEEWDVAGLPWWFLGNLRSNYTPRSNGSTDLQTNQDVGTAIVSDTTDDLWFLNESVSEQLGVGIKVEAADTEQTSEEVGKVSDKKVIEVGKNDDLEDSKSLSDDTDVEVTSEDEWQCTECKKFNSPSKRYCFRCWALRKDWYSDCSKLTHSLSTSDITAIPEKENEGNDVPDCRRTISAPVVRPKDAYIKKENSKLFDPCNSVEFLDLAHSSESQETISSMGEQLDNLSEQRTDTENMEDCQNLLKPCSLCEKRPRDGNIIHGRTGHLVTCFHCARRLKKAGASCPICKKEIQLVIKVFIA
Target sequence (Q00987 whole entry, looked up): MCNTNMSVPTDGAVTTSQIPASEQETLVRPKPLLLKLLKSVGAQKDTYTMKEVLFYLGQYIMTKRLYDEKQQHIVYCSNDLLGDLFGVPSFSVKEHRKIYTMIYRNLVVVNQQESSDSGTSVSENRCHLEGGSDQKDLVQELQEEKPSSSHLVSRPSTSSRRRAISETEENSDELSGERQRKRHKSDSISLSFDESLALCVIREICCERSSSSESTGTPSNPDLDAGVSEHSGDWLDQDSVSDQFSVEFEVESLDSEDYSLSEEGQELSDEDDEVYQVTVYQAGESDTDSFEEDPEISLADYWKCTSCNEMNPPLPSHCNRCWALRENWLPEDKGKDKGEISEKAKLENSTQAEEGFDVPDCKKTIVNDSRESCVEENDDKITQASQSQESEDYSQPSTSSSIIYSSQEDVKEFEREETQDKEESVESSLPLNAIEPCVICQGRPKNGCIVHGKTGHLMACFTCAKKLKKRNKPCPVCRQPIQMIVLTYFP
Mdm2 MdmX conf = Mdm2-MdmX complex disruptors, retested hits, confirmation, luminescence, single concentration; shares compounds with Mdm2-MdmX inh; Mdm2-MdmX binding, luminescent assay; inhibition, % at 8 µM; 10,000 compounds, 55% hits; in the data active = inhibition above about 40%
Full FLuc ctr = full-length luciferase signal inhibition, confirmation, counter-screen for Mdm2/MdmX interaction inhibitor project, cell-based, single concentration, SaOS-2. inhibition, % at 8 µM. shares compounds with Mdm2-MdmX inh. 6,200 compounds, 77% hits. SaOS-2 full-length luciferase counterscreen, luminescence;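 active = mean inhibition at 8 µM reaching about 37%, which flags the compound as non-specific, limit read from the data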;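 also: p53-null SaOS-2 cells with luciferase driven by a doxycycline-inducible promoter; compound on cells about two nights before reading with doxycycline added after day one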
Starred values were filed as active, the others as inactive; ? = inconclusive; . = not tested or not shown.

SMILES	CSC inhib	MPTP block	Calb FLC	Beta cell apopt	Mdm2-MdmX inh	Mdm2 MdmX conf	Full FLuc ctr
CC(C)[C@]1(c2ccc(Cl)cc2)ON(c2ccccc2C(F)(F)F)C1=O	57.5	.	.	2.0	68.0*	33.9	56.2*
Cc1cc(C[n+]2ncsc2N)c2ncccc2c1	-7.0	2.1	-3.9	-3.8	98.7*	17.4	.
CCOC(=O)CSC1=C(C#N)C(c2ccc(C)o2)CC(=O)N1 (stereo unspecified)	58.2	-2.9	1.0	28.3	64.7*	52.0*	73.0*
COc1cccc(N2CCN(C(=O)c3ccc(CS(=O)c4ccc(Cl)cc4)o3)CC2)c1 (stereo unspecified)	49.1	-1.4	-5.4	4.6	45.8	.	.
O=C(N/N=C/c1cccc2ccccc12)c1n[nH]c2c1CCCC2	-0.5	0.5	-0.3	2.5	66.3*	64.9*	85.2*
CCOC(=O)c1c(-c2ccccc2)oc2ccc(OCC)cc12	10.9	1.7	-11.6	-0.7	4.3	.	.
Cc1cc(C(=O)COC(=O)c2cccc(NS(C)(=O)=O)c2)c(C)n1CC1CCCO1 (stereo unspecified)	-26.4	4.0	.	-1.1	70.4*	74.0*	97.1*
COC(=O)c1c(NC(=O)Cc2ccccc2)sc2c1CCN(C(C)C)C2	-5.4	0.4	-4.1	0.4	-5.9	.	.
Cc1ccc(C)c(N2CCN(CCCNC(=O)Cn3cccc3C(=O)c3ccccc3C)CC2)c1	16.1	15.5	2.3	9.8	90.2*	65.7*	42.6*
Cc1ccc(-c2nn3c(-c4ccco4)nnc3c3ccccc23)cc1S(=O)(=O)NCC1CCCO1 (stereo unspecified)	-10.4	3.8	8.6	24.0	53.1*	39.0	68.4*
CC(C)c1nnc(NC(=O)c2nc(S(=O)(=O)Cc3ccc(F)cc3)ncc2Cl)s1	106.0*	-0.2	-3.5	-21.6	100.4*	56.9*	52.1*
Nc1nc(Cl)nc2c1ncn2C1OC(CO)C(O)C1O (stereo unspecified)	.	-2.3	.	.	.	.	.
O=C(Nc1cccc(NC(=O)c2cccs2)c1)c1ccc([N+](=O)[O-])o1	?	5.4	64.7	12.4	60.6*	56.5*	44.1*
COc1cc(CN2C[C@@H](CO)O[C@@H](n3cnc4c(NCc5ccncc5)ncnc43)C2)cc(OC)c1OC	.	-1.2	.	.	.	.	.
CCCc1ccc(C(=O)NNC(=O)c2ccc(Br)cc2)cc1	-20.4	0.7	16.1	3.8	16.6	.	.
O=C(Nc1ccc(Cl)cc1)Nc1ccc(Cl)c(Cl)c1	44.2	.	.	113.1*	89.3*	89.6*	26.8
Cc1ccc(NC(=S)N(CCCN2CCCC2)Cc2cccn2Cc2ccc(Cl)cc2)cc1C	69.9	6.0	-3.7	26.8	58.4*	37.0	.
CC(C)=C[C@H]1C[C@H](C)[C@H]2CC[C@H](C)c3c(O)c(O[C@H]4OC[C@H](O)[C@@H](O)[C@@H]4O)c(C)c1c32	.	2.4	.	.	.	.	.
COc1ccc(C(=O)O/N=C(\N)c2ccc(Br)cc2)cc1	13.7	0.6	-1.4	-9.6	96.2*	36.4	158.3*
CCc1nc2c(OCC(N)=O)cccn2c1N(C)C(=O)c1cccs1	.	0.5	.	.	.	.	.
COc1ccc2nc(C)cc(N/N=C/c3ccc(F)cc3)c2c1	105.7*	19.6	-15.9	107.3*	100.3*	100.1*	51.5*
Cc1ccc(C(=O)CN2C(=O)c3ccccc3S2(=O)=O)cc1	0.1	1.3	-0.5	-2.4	98.4*	95.7*	23.0
CCOc1cccc2sc(N(CCCN(C)C)C(=O)c3ccc(S(=O)(=O)N4CCc5ccccc5C4)cc3)nc12	21.6	-1.3	-4.7	1.6	82.4*	34.5	.
CCC(C(=O)OCC(=O)Nc1cccc(C(C)=O)c1)c1ccccc1 (stereo unspecified)	-10.7	2.9	-2.0	-3.7	3.0	.	.
CCCc1sc(N/N=C/c2ccccn2)nc1-c1ccc(F)cc1	93.4*	2.1	17.9	90.9*	69.3*	35.5	45.1*
SMILES	CSC inhib	MPTP block	Calb FLC	Beta cell apopt	Mdm2-MdmX inh	Mdm2 MdmX conf	Full FLuc ctr
CCc1ccc(-c2nc(CN3CCC(C(=O)NCCN(CC)c4ccccc4)CC3)c(C)o2)cc1	15.8	2.8	?	18.0	77.5*	79.8*	59.3*
Cn1ncc2c(Nc3ccc(-c4ccccc4)cc3)ncnc21	-10.4	1.1	?	10.4	75.8*	48.0*	73.0*
O=C(/C=C/c1cccc([N+](=O)[O-])c1)Nn1c(-c2ccccc2F)nc2ccccc2c1=O	7.6	2.4	-37.8	-1.0	-13.3	.	.
Cc1ccccc1-c1nc2cc(Cl)ccc2c(=O)o1	9.7	2.8	-1.3	-0.6	52.0*	49.9*	76.0*
COC(CN(C(=O)CCl)C(C(=O)NC1CCCCC1)c1ccccc1C)OC (stereo unspecified)	-16.9	8.2	3.8	5.0	82.9*	61.6*	43.8*
O=[N+]([O-])c1ccc(Cl)cc1Sc1nc2ccccc2o1	22.1	1.3	53.2	-1.4	53.8*	16.2	.
Cc1sc2nc(C(C)C)nc(SCC(=O)N3CCN(C(=O)c4ccco4)CC3)c2c1C	-12.8	0.1	17.9	-11.9	17.3	.	.
O=C(NC1CCCC1)C1c2ccccc2OCC(=O)N1Cc1cccnc1 (stereo unspecified)	.	-0.1	.	.	.	.	.
O=C(CCN1C(=O)/C(=C/c2ccccc2)SC1=S)NCCc1ccc(O)cc1	21.1	11.1	-1.4	-12.9	98.3*	87.7*	59.8*
O=c1ccc(-c2ccc(S(=O)(=O)Nc3cccc([N+](=O)[O-])c3)s2)n[nH]1	1.2	-2.1	-2.3	-5.2	11.4	.	.
O=C(NC1CCCCC1)C1c2ccccc2OCC(=O)N1CCc1ccccc1 (stereo unspecified)	.	-0.9	.	.	.	.	.
COC(=O)c1ccccc1NC1=C/C(=N\S(=O)(=O)c2ccc(C(=O)O)cc2)c2ccccc2C1=O	.	8.3	42.5	109.7*	90.0*	67.8*	2.9
CCOc1ccc2[nH]c3c(N4CCc5ccccc5C4)ncnc3c2c1	86.8*	36.9	-0.6	38.6	56.8*	59.4*	35.8

Screening results from PubChem.
